# From PubChem BioAssay (EPA / NIEHS)
# Calls of active or inactive are those of the source. The calls were made as follows: active = hit-call score of the fitted dose curve at least 0.9, where 1 is the maximum; inactive = score below 0.9.
# Assay: APR_HepG2_StressKinase_24hr: Apredica 24-hour HepG2 Assay for Stress Kinase (AID 2282922)
# Details: HepG2 stress kinase (phospho-c-Jun) imaging, actives raise or lower the signal
# Method: APR_HepG2_24hr is a cell-based, multiplexed-readout assay that uses HepG2, a human liver cell line, with measurements taken at 24 hours after chemical dosing in a 384-well plate.APR_HepG2_StressKinase_24hr is one of 10 assay component(s) measured or calculated from the APR_HepG2_24hr assay. It is designed to make measurements of enzyme activity, a form of enzyme reporter, as detected with fluorescence intensity signals by HCS Fluorescent Imaging technology.Data from the assay component APR_HepG2_StressKinase_24hr was analyzed into 1 assay endpoint. This assay endpoint, APR_HepG2_StressKinase_24hr, was analyzed with bidirectional fitting relative to DMSO as the negative control and baseline of activity. Using a type of enzyme reporter, measures of protein for gain or loss-of-signal activity can be used to understand the signaling at the pathway-level as they relate to the gene . Furthermore, this assay endpoint can be referred to as a primary readout, because this assay has produced multiple assay endpoints where this one serves a signaling function. To generalize the intended target to other relatable targets, this assay endpoint is annotated to the cell cycle intended target family, where the subfamily is stress response.
# Cells were treated with dimethyl sulfoxide (DMSO) as a solvent control at a final concentration of 0.5% v/v or with compounds in DMSO with a resulting final DMSO concentration of 0.5% v/v. Compound treatment was done at concentrations of 0.39, 0.78, 1.56, 3.12, 6.24, 12.5, 25, 50, 100, and 200 uM in duplicate on each plate. Cells were treated with compounds for 1, 24, or 72 hr. Carbonyl […] m-chloro-phenylhydrazone (CCCP) and taxol were used as positive controls for mitochondrial function and cytoskeletal stability, respectively; DMSO served as the negative control for this experiment. Cells were fixed by the direct addition of 50 uL formaldehyde in Hank's Balanced Salt Solution (HBSS) to a final concentration of 3.7%. After incubation in the fixation medium for 30 min at room temperature (293-298 K), cells were rinsed twice with HBSS and treated with cell permeabilization buffer (16 uL of 0.5% Triton X-100) for 10 min at room temperature (293-298 K) before labeling. For mitochondrial membrane potential and mitochondrial measurements, pre-fixed cells were incubated with 50 uL of MitoTracker Red CMXRos (Invitrogen) at a concentration of 250 nM for 30 min before fixation. In the remaining cases, post-fixed cells were labeled by incubation with a multiplexed mixture of primary antibodies in HBSS for 60 min at room temperature (293-298 K) to detect immunoreactivity of c-Jun (1:500), phospho-histone H3 (1:100), phospho-histone H2A.x (1:200), p53 (1:400), alpha-tubulin (1:200) and Hoechst 33342 (2 ug/mL). Cells were labeled for multiplexed imaging on two separate plates: a) Hoechst 33342, MitoTracker Red, phospho-histone H3, and alpha-tubulin, and b) Hoechst 33342, phospho-histone H2A.x, and c-Jun. A final rinse with HBSS (50 uL) was performed before analysis. The primary and secondary antibodies for the proteins were phospho-histone H3 (rabbit anti-phospho-histone H3 and FITC-donkey anti-rabbit IgG), phospho-histone H2A.x (mouse anti-phospho-histone H2A.x and FITC-donkey anti-mouse IgG), c-Jun (rabbit anti-phospho-c-Jun and Cy3-donkey anti-rabbit IgG), p53 (sheep anti-p53 and Cy5-donkey anti-sheep IgG), alpha-tubulin (mouse anti-alpha-tubulin and Cy5-donkey anti-mouse IgG). These antibodies are available as the CellCiphr HepG2 assay kit (Millipore).Digital images of each well were captured using a Cellomics ArrayScan VTI (Thermo Scientific Cellomics) (0.8 NA objective, 0.63x optical coupler, and XF-93 filter set) at 20x magnification. The images were acquired using the autofocus feature of the ArrayScan instrument, which entails the following steps. First, the camera focuses on channel 1 (Hoechst 33342), where nuclei are identified. Second, a Z offset of 1 um is used for capturing mitochondria (MitoTracker Red). […]
SMILES,outcome,AC50
O=C1O[C@H]([C@@H](O)CO)C(O)=C1O,inactive,–
CN(C)c1ccc(C(=C2C=CC(=[N+](C)C)C=C2)c2ccc(N(C)C)cc2)cc1,–,6.59 µM (active)
C[C@]12CC[C@@H]3c4ccc(O)cc4CC[C@H]3[C@@H]1CCC2=O,inactive,–
CCCCCCCCCCCO,inactive,–
CCN(Cc1cccnc1)C(=O)c1cccc(Cl)c1[C@]1(C)C(=O)N(Cc2ccc(OC)cc2OC)c2ccc(Cl)cc21,inactive,–
CC[C@H](NC(=O)c1cc(F)ccc1NS(=O)(=O)c1cccc2cccnc12)c1ccccc1,inactive,–
CCCCCCCCCC(=O)O,inactive,–
O=CCCCC=O,inactive,–
CCCC(=O)OCCC(C)C,inactive,–
CCN(CC)C(=O)c1cc(S(=O)(=O)Cc2ccccc2)c(N2CCC(c3ccccc3)CC2)cc1N(CC)CCN(C)C,inactive,–
CCCCCCCCN(C)CCCCCCCC,inactive,–
Cc1oc2c(NC(=O)c3c(Cl)cccc3Cl)cccc2c1C(C)(C)O,inactive,–
CC(O)CC(C)(C)O (stereo not given),inactive,–
CCN(Cc1cccc(S(=O)(=O)O)c1)c1ccc(C(=C2C=CC(=[N+](CC)Cc3cccc(S(=O)(=O)O)c3)C=C2)c2ccccc2S(=O)(=O)[O-])cc1,inactive,–
OCCO,inactive,–
Cc1c2ccccc2c(C)c2c1ccc1ccccc12,inactive,–
NC(=O)c1nc(-c2cccc(-c3cc(F)ccc3OCC(F)(F)C(F)(F)F)c2)n[nH]1,inactive,–
CCO[Si](CCCNC(N)=O)(OCC)OCC,inactive,–
O=C(O)Cc1cc(I)c(Oc2ccc(O)c(I)c2)c(I)c1,inactive,–
O=C(OCCCCCCOC(=O)c1ccccc1)c1ccccc1,inactive,–

SMILES,outcome,AC50
CC(=O)N1CCN(c2ccc(OC[C@H]3CO[C@](Cn4ccnc4)(c4ccc(Cl)cc4Cl)O3)cc2)CC1,–,74.9 µM (active)
Oc1ccc2ccccc2c1,inactive,–
CN(C[C@@H](CC[N+]12CCC(C3CCCCC3)(CC1)CC2)c1ccc(Cl)c(Cl)c1)C(=O)c1cc(C(F)(F)F)cc(C(F)(F)F)c1,inactive,–
NCc1cccc(C2CCN(C(=O)c3ccc(C#Cc4ccccc4F)o3)CC2)c1,inactive,–
CCCCCc1ccc(N)cc1,inactive,–
Oc1ccccc1,inactive,–
CC1(C)NC(=O)N(c2ccc([N+](=O)[O-])c(C(F)(F)F)c2)C1=O,inactive,–
c1ccc(C[n+]2cccc3ccccc32)cc1,inactive,–
Clc1ccccc1C(c1ccccc1)(c1ccccc1)n1ccnc1,–,62 µM (active)
O=c1c(-c2ccc(O)cc2)coc2cc(O)cc(O)c12,inactive,–
CCCCOC(=O)CC(CC(=O)OCCCC)(OC(C)=O)C(=O)OCCCC,inactive,–
O=C=NCCCCCCN=C=O,inactive,–
O=C(O)Cn1c(=O)n(Cc2ccc(Br)cc2F)c(=O)c2ccc(Cl)cc21,inactive,–
COc1ccc2cc(S(=O)(=O)N[C@H](CC(=O)N[C@H](Cc3ccc(CN4[C@H](C)CCC[C@@H]4C)cc3)C(=O)N(C)C(C)C)c3ccc4c(c3)OCO4)ccc2c1,inactive,–
CN1C(=O)N(c2ccccc2Br)Cc2cnc(Nc3ccc4c(c3)OCC(CO)O4)nc21 (stereo not given),inactive,–
CCCOC(=O)c1cc(O)c(O)c(O)c1,inactive,–
CC(C)(O)c1ccc(CNC(=O)c2cccnc2Oc2ccc3nonc3c2)cc1,inactive,–
CCCCCCCCCCCC[N+](C)(C)C,inactive,–
Cc1cc(F)ccc1-c1cc(N2CC[C@@H](O)[C@H]2CO)ncc1N(C)C(=O)C(C)(C)c1cc(C(F)(F)F)cc(C(F)(F)F)c1,inactive,–
O=C(Nc1ccc(Cl)cc1)Nc1ccc(Cl)c(Cl)c1,inactive,–
